# Experimental data: PubChem BioAssay (NCI)
# “And” between values parts separate entries of the source, which are not always exact repeats. Equal entries are not always repeated. About 83,000 compounds went through this panel and 20% of them were active in at least one assay; those are over-represented in the sample as a whole.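 Negative percent growth values reflect cell death: -40 means 40% of the cells present at the start died, and -100 means all died.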 The source made the active and inactive calls. Where a SMILES comes first, the peptide text is derived from it.
# System: HCT-116 colon
# Test: NCI-60 one-dose screen, 48 h (100 = growth as untreated, 0 = no growth, -100 = all killed)
# Conditions: 10 µM unless noted
# Procedure: Growth inhibition of the HCT-116 human tumor cell line is measured as a screen for anti-cancer activity. Cells are grown in 96 well plates and exposed to the test compound for 48 hours. Compounds are tested at a single concentration, which is 10^-5 M for most compounds. The reported endpoint is percent growth (GI% or GIPRCNT), where numbers from 0 - 100% represent growth inhibition, and numbers from -100% - 0 represent cell death. For example, a value of 40 represents 60% growth inhibition. A value of 0 means no net growth occurred over the course of the experiment. A value of -40 indicates 40% of cells at the beginning of the experiment died by the end of the experiment. A value of -100 means all cells are dead at the end of the experiment.
# NCI-60 Human Tumor Cell Lines Screen was performed using the standard one-dose NCI protocol, which is described in more detail at https://dtp.cancer.gov/discovery_development/nci-60/default.htm.
# Compounds with GIPRCNT values below 10 were considered active. Activity score was based on GIPRCNT using the following formula: […]
# Score is 0 for GIPRCNT values of 100 or above, 50 for GIPRCNT values of 0, and 100 for GIPRCNT values of -100.
row,SMILES,growth
1,O=C(CO)C(O)C(O)C(O)C(O)CO (stereo not given),99.7% (inactive) and 97.4% (inactive)
2,O=C(O)/C=C\C(=O)Nc1cccc2ccccc12,103% (inactive) and 101% (inactive)
3,Nc1cc(N)c(N)cc1N,0.84% (active)
4,Cl,104% (inactive)
5,Nc1ncnc2c1ncn2C1OC(COP(=O)(O)O)C(O)C1O (stereo not given),108% (inactive)
6,Cc1cc(-c2ccc(N=Nc3ccc4c(S(=O)(=O)O)cc(S(=O)(=O)O)c(N)c4c3O)c(C)c2)ccc1N=Nc1ccc2c(S(=O)(=O)O)cc(S(=O)(=O)O)c(N)c2c1O,85.8% (inactive)
7,CC1CCC(C(C)C)C(NNC(N)=O)C1 (stereo not given),99.5% (inactive)
8,O=C1c2c(O)ccc(O)c2C(=O)c2c(NCCNCCO)ccc(NCCNCCO)c21,-20.2% (active) and -44.9% (active)
9,O=C1C=C(Nc2ccccc2)c2ccccc2C1=O,6.58% (active) and 92.8% (inactive)
10,CC(C)C(C)(C)c1ccc(O)cc1,105% (inactive)
11,O=C(Cc1ccccc1)c1ccc(O)c(Cl)c1,27% (inactive)
12,CCN(CCNS(C)(=O)=O)c1ccc(N)c(C)c1,-52.9% (active) and 43.1% (inactive)
13,NC(Cc1ccccc1)C(=O)NC(Cc1ccccc1)C(=O)O (stereo not drawn) (H-Phe-Phe-OH; configuration not given here),103% (inactive) and 100% (inactive)
14,OC1COC(OCc2ccccc2)C(O)C1O (stereo not given),99.6% (inactive)
15,CC1=C/C(O)CC(=O)Cc2nc(co2)C(=O)N2CCC=C2C(=O)OC(C(C)C)C(C)/C=C\C(=O)NC/C=C\1 (stereo not given),34.3% (inactive)
16,CC[C@H](CC[C@@H](C)[C@H]1CC[C@H]2[C@@H]3CC=C4C[C@@H](O)CC[C@]4(C)[C@H]3CC[C@]12C)C(C)C,94.6% (inactive) and 105% (inactive)
17,O=CN1CCCCC1,104% (inactive)
18,COc1ccc(N/C=C/C2=[N+](C)c3ccccc3C2(C)C)c(OC)c1,88.8% (inactive)
19,c1ccc(-c2nc3ccccc3s2)cc1,97.3% (inactive)
20,ClCCOCCOc1ccc(C2CCCCC2)cc1,99.5% (inactive)

row,SMILES,growth
1,O=C(O)CCCl,94.8% (inactive)
2,OCCN1CCCCCCC1,97.1% (inactive)
3,O=C1CSC2=NCCN12,82.7% (inactive) and 63.8% (inactive)
4,CCCCOC(=O)/C=C\C(=O)NC(N)=O,80.1% (inactive)
5,COc1ccc2cc1Oc1ccc(cc1)C[C@H]1c3cc(c(OC)cc3CCN1C)Oc1c(OC)c(OC)cc3c1[C@H](C2)N(C)CC3,14% (inactive)
6,CCCCCCCCCCCCCCCCC(C(=O)O)C(O)(CC(=O)O)C(=O)O (stereo not given),105% (inactive) and -35.5% (active)
7,CC(=O)OCC1OC(OC(C)=O)C(OC(C)=O)C(OC(C)=O)C1OC(C)=O (stereo not given),103% (inactive)
8,O=[N+]([O-])c1cccc(SSc2cccc([N+](=O)[O-])c2)c1,94% (inactive)
9,CC(=O)OC(C)C(=O)NCC(C)O (stereo not given),95.2% (inactive)
10,N#CC(C#N)N=Nc1cc(Cl)ccc1Cl,97.2% (inactive)
11,OCC1OC(O)C(O)C(O)C1O (stereo not given),104% (inactive)
12,Cc1cc2ccccc2cn1,99% (inactive) and 108% (inactive)
13,CN(C)c1ccc(/C=C\C(=O)c2ccccc2)cc1,75.9% (inactive) and 94.2% (inactive) and 59.2% (inactive)
14,Oc1ccc(Cc2ccccc2Cl)c(O)c1,96.6% (inactive)
15,CCCCNc1ccc(Nc2ccccc2)cc1,47.9% (inactive)
16,Cc1ccc(=O)[nH]n1,107% (inactive)
17,C/C(=C\c1ccccc1)c1ccccn1,101% (inactive)
18,O=c1n(CC2CO2)c(=O)n(CC2CO2)c(=O)n1CC1CO1 (stereo not given),73.9% (inactive)
19,CC(C)NCC(O)c1ccc(O)c(O)c1 (stereo not given),100% (inactive) and 93.3% (inactive) and 71.7% (inactive)
20,Cc1cc(-c2cc(C)c(O)c(C)c2)cc(C)c1O,83.7% (inactive)
